TWEAK Fn14 block: blocks TWEAK-Fn14 interaction in a reporter cell assay; TWEAK-stimulated Fn14 reporter cells, luciferase luminescence, 8 h; inhibition, % at 10 µM; 2% of 360,000 active; AID 1159606; in the data active means inhibition above about 50%
KKLEB cytotox: counter-screen for CF NF-kB inhibitors: cytotoxicity | KKLEB CF airway cells viability, ATPlite luminescence, overnight; stronger effect = lower value; cells stimulated with P. aeruginosa culture filtrate | activity change (cytotoxicity), % at 5 µM | AID 602141 | 0.36% of 360,000 active;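 active means corrected activity change at or below -50% at 5 µM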
TROY signal inh: inhibitors of TROY-dependent NF-kB signaling. Q293 LMP1-TROYcd NF-kB luciferase reporter, 4 h. inhibition, % at 10 µM. 0.98% of 360,000 active;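 active means compounds whose plate-normalised and pattern-corrected inhibition of the luciferase reporter signal at the single screening dose is 50% or more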
CF NFkB block: blocks PAF-induced NF-kB reporter in cystic fibrosis cells. KKLEB NF-kB-GFP reporter, GFP fluorescence overnight. inhibition, % at 5 µM. 0.86% of 360,000 active;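 active means at least 50% inhibition at 5 µM, scaled per plate between neutral and stimulator controls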;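 further: PAF is a Pseudomonas aeruginosa culture filtrate used as stimulus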
HIF-2a block: HIF-2a inhibition. AID 624352. 0.72% of 360,000 active. inhibition, % at 18.8 µM. 786-0 RCC cells HIF-2a reporter, luciferase luminescence, overnight;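 active means inhibition of the luminescence signal of 40% or more relative to plate controls, in a single-dose primary screen at 18.75 µM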
Peg3 prom inh: reduces Peg3 promoter-driven luciferase expression in HeLa; HeLa PEG-Prom luciferase reporter, luminescence, overnight; 1.7% of 360,000 active; inhibition, % at 20 µM; AID 588405;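 active means inhibition of at least 50% at 20 µM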
Numbers stand for hits; - = inactive; . = no result given. An excerpt weighted towards active compounds, which were near 4% of everything screened.

SMILES	TWEAK Fn14 block	KKLEB cytotox	TROY signal inh	CF NFkB block	HIF-2a block	Peg3 prom inh
Cc1ccc(/C=N/Nc2nncc(-c3ccccc3)n2)o1	-	-	-	-	-	-
CC(=O)N=c1sc2cc(C)ccc2n1C	52	-	-	-	-	-
C[C@@]12C(=O)N(CC3CCCO3)CC(=O)N1[C@H]1c3cc(Cl)ccc3OC[C@@H]1[C@@H]2c1ccccc1 (some centres undefined)	-	-	-	-	-	-
Cc1cc2c(cc1C)-n1nnnc1C(N1CCN(c3ccccn3)CC1)C(c1ccc3c(c1)OCO3)=N2 (centres undefined)	.	.	.	.	-	.
CSCCC(C(=O)Nc1c(C)cccc1C)n1c(-c2cc(C)cs2)nc2ccccc21 (centres undefined)	.	.	.	.	-	.
CN(C)c1ccc(-c2c(-c3ccc4c(c3)OCO4)noc2-c2ccsc2)cn1	-	-	-	-	-	-
O=C(NC1CCCCC1)C(c1ccc(F)cc1)N(CCc1ccccc1)C(=O)CN1C(=O)c2ccccc2S1(=O)=O (centres undefined)	-	-	-	-	-	79.2
COc1ccc(OC)c(-n2c(N)c(C(=O)NCC3CCCO3)c3nc4ccccc4nc32)c1 (centres undefined)	-	-	-	-	-	-
CCNC(=S)NNC(=O)c1cc(-c2ccc(OCC)cc2)nc2ccccc12	52.1	-51.4	-	-	-	-
CCS(=O)(=O)N1CCCC(C(=O)NCCCN2CCCC2=O)C1 (centres undefined)	64	-	.	-	-	-
CN(C)CC/C=C1\c2ccccc2Sc2cc(F)c(Cl)cc21	-	-	-	-	-	62
O=C(Cc1nnc(NC(=O)c2ccccc2)s1)N/N=C\c1ccc(O)c(O)c1	-	-	-	-	-	-
CC(=O)Nc1ccc(C(=O)N2CCCC(c3cc(C(=O)NCc4cccnc4)no3)C2)cc1 (centres undefined)	-	-	-	-	-	-
O=C(NCc1ccccc1C(F)(F)F)c1cccc2c1C(=O)c1ccc(N3CCCCC3)cc1S2(=O)=O	-	-	-	-	-	-
Nc1ccc(NC(=O)c2ccccc2)c2c1C(=O)c1ccccc1C2=O	-	-53.2	-	61.3	-	-
CN1CCN(c2ccc(-c3cc(NC=O)c4ncc(-c5ccc(F)c(Cl)c5)n4c3)cc2)CC1	-	-	51	-	-	96
O=C(c1cc(-c2ccc(Cl)cc2Cl)on1)N1CCOCC1	71	-	-	-	-	-
O=C(c1ccc(S(=O)(=O)Cc2ccccc2Cl)c([N+](=O)[O-])c1)N1CCN(c2ccccn2)CC1	68.8	-	-	-	-	-
O=C(CCl)c1ccc2c(c1)CCN2C(=O)C1CCCCC1	-	-	53	-	-	105
CC1=C(C(=O)OCCBr)C(c2cccc3ccccc23)NC(=O)N1 (centres undefined)	52.9	-	-	-	-	-
Cc1cc(/C=C2\C(=N)N3N=C(C(C)C)SC3=NC2=O)c(C)n1Cc1ccccc1	-	-	-	-	-	-
O=C(CSc1n[nH]c(-c2ccccn2)n1)Nc1ccc(F)cc1	-	-	-	-	-	-
CC1=CC(=O)C(C(C)C)=C/C1=N/OS(=O)(=O)c1ccccc1	89	-	-	-	-	106
CCN(CCO)c1nc(N2CCCCC2)c2cnn(C)c2n1	-	-	-	-	-	-
Cc1ccc(N2CC(C(=O)NCCN3CCOCC3)CC2=O)cc1C (centres undefined)	-	-	-	-	-	-
O=C(O)c1cccc(-n2cccc2/C=C2/NC(=O)N(c3cccc(Cl)c3)C2=O)c1	58	-	-	-	-	-
Cn1cc(C(CC(=O)O)C(=O)O)c2ccccc21 (centres undefined)	-	-	-	-	-	-
COc1ccc(C(O)C(CN2CCOCC2)c2ccccc2)cc1F (centres undefined)	74	-	55	-	-	-

Assay outcomes as filed in PubChem BioAssay.
